Screen size: about 340,000 compounds; about 2,100 (0.62%) were called active.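 The calls were made as follows: active = first-screen hits whose inhibition reached a set limit at any dose in the follow-up dose series; inconclusive = inhibition above the set first-screen limit but never retested; inactive = the rest.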 Not all results are given here. Results with a measured potency or affinity are listed apart.
Biological target: Rac GTPase-activating protein 1 (Homo sapiens) (UniProt Q9H0H5)
Assay: blockers of MgcRacGAP-driven Rac1 GTP hydrolysis – biochemical, ADP Hunter fluorescence, primary and confirmatory, confirmation (AID 624330);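 also: fluorescence reports GDP produced by GAP-driven GTP hydrolysis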
Settings: MgcRacGAP-stimulated Rac1 GTP hydrolysis, at 30 µM, active compounds read high, GST-tagged Rac1 F28L mutant substrate

Sequence of Rac GTPase-activating protein 1 (Homo sapiens) (Q9H0H5 whole entry, looked up): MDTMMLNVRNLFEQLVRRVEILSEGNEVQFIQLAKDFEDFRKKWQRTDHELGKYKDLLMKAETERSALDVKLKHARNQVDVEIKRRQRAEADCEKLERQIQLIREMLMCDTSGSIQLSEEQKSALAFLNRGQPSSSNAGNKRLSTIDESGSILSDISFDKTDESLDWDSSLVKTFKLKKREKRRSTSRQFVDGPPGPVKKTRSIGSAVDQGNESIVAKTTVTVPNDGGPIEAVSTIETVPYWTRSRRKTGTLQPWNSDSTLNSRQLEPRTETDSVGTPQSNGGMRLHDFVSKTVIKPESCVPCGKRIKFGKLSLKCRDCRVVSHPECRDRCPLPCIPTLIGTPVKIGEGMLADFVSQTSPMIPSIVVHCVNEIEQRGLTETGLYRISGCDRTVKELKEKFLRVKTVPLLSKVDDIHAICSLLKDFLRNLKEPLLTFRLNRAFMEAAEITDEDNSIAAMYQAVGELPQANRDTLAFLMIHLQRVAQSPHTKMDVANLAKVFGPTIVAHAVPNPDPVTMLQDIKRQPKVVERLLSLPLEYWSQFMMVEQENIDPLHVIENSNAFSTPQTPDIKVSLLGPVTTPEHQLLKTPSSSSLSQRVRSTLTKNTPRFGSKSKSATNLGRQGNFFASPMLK

inhibition, inactive:
O=C(c1cc2nc(-c3ccc(F)cc3)cc(C(F)(F)F)n2n1)N1CCOCC1 10.3%
CCN1C(=O)[C@H]2[C@H]3CN=C(SCc4ccc(C(=O)OC)cc4)N3[C@@](CC)(C(=O)OC)[C@H]2C1=O 6.61%
O=C(Nc1ccc2nc(-c3cccnc3)[nH]c2c1)c1ccccc1F 5.15%
O=C(O)C1CC(c2ccc(F)cc2)=NO1 (stereo not drawn) 1.2%
CC(C)[C@H](NC(=O)OCc1ccccc1)C(=O)OCC(=O)NC1CCCCC1 10.6%
Cc1nonc1CN(C)C(=O)CC1C(=O)NCCN1Cc1ccccc1F (stereo not drawn) 2.81%
COc1cc(/C=C/C(=O)CC(=O)/C=C/c2ccc(O)c(OC)c2)ccc1O 27.8%
COc1ccc(/C=N/Nc2ccc(C(=O)O)cc2)cc1OC 12.8%
COc1cc(/C=N/Nc2ccc(C(=O)O)cc2)cc(OC)c1OC -9.42%
CC(/C=C/c1ccc(O)cc1)=NNc1ccccc1 31.4%
CCN(CC)c1ccc(/C=N\NC(=O)c2cccc3cc[nH]c23)cc1 21.1%
CCN(CC)c1ccc(/C=N/NC(=O)c2c[nH]c3ccccc23)cc1 30.9%
Cc1ccc(OCCn2cc(/C=N/NC(=O)c3ccncc3)c3ccccc32)cc1 -10.1%
COc1ccc(OCCn2cc(/C=N/NC(=O)c3ccncc3)c3ccccc32)cc1 4.18%
CN(C(=O)c1cccc(NC(=O)Cc2ccc(NC(=O)C3CCCN(S(=O)(=O)c4cccc([N+](=O)[O-])c4)C3)cc2)c1)C1CCCCC1 (stereo not drawn) 3.08%
O=C(COc1ccc(Cl)cc1)NCc1nnc(SCC(=O)N2CCCc3ccccc32)o1 2.68%
COc1ccc(-c2nnc(NC(=O)Cc3ccccc3)o2)cc1 7.81%
COc1ccc(CN2CCOCCOCCOCC2)cc1 0.62%
C=CCn1c(=O)c2ccccc2n2c(SCC(=O)NCCc3ccccc3)nnc12 6.1%
CC(C)n1nc(C(=O)NCCc2ccc(S(N)(=O)=O)cc2)c2ccccc2c1=O 0.38%
COc1ccc(CN2C(=O)c3ccccc3C2=O)cc1C(=O)OCC(=O)NC1CCCCC1 7.94%
c1ccc2cc(CNCc3cccc4ccccc34)ccc2c1 13%
O=C(COC(=O)CN1CCSC1=O)Nc1ccc(F)cc1Cl 2.57%
O=C(NCC1COc2ccccc2O1)c1ccc(NC(=O)C2CCCO2)cc1 (stereo not drawn) 10.6%
Cc1nnc(NC(=O)CCn2c(=O)oc3ccccc32)s1 4.88%
C=CCSc1ncccc1C(=O)NCCc1ccc(Cl)cc1 10.4%
O=C(N/N=C/c1ccccc1O)C1(O)c2ccccc2-c2ccccc21 8.51%
COc1ccc(/C=N/NC(=O)C2(O)c3ccccc3-c3ccccc32)cc1 6.06%
COc1ccccc1N(CC(=O)Nc1ccc(Cc2ccncc2)cc1)S(=O)(=O)c1ccccc1 0.87%
COc1ccc(C(=O)Nc2ccc3c(c2)n(C)c(=O)n3C)cc1OC 3.94%
O=S(=O)(Cc1ccccc1)N1CCN(C2Cc3ccccc3C2)CC1 9.97%
CCS(=O)(=O)N1CCN(C2CCC(C)CC2)CC1 (stereo not drawn) 17.9%
CCS(=O)(=O)N1CCN(C2Cc3ccccc3C2)CC1 13.9%
CC1CCC(N2CCN(S(=O)(=O)Cc3ccccc3)CC2)CC1 (stereo not drawn) 7.86%
Nc1cc2c(cc1Br)-c1ccccc1C2=NO 7.06%
COc1ccc(-c2nn(-c3ccccc3)cc2/C=N/Nc2ccc(Cl)c(C(=O)O)c2)cc1OC 13.5%
N#Cc1c(-c2ccccc2)nc(N2CCN(Cc3ccccc3)CC2)[nH]c1=O 0.49%
O=C(/C=C/c1cn(-c2ccccc2)nc1-c1cccnc1)NCCN1CCOCC1 11.7%
O=C(O)c1cc2ccc(O)cc2oc1=O 4.89%
O=c1oc2cc(O)ccc2cc1-c1ccccc1 15.9%
O=C(CCCc1nc2ccccc2s1)NC(c1ccccc1)c1ccccc1 6.29%
O=C(CN1N=C(c2ccccc2)CCC1=O)NCc1ccccc1 6.27%
COc1cc(CN(C)C(=O)C(=O)c2c[nH]c3ccccc23)ccc1O 8.17%
O=C(c1cc(-c2ccc(Cl)c(Cl)c2)on1)N1CCN(c2ccccc2)CC1 4.94%
COc1cc(NC(=O)c2cccs2)c(OC)cc1NC(=O)c1cccs1 4.2%
COc1ccc(NC(=O)c2ccc(NC(=O)c3cccs3)cc2)cc1 2.51%
COc1ccccc1NC(=O)c1cccs1 0.52%
COc1ccc(NC(=O)c2cccs2)cc1 8.32%
O=C(c1ccco1)N1CCc2ccccc21 3.81%
COCC(C)n1c(C)cc(C(=O)CSc2ncccn2)c1C (stereo not drawn) 8%
CN(CC1COc2ccccc2O1)C(=O)Cn1cc(C(F)(F)F)ccc1=O (stereo not drawn) 0.56%
NC(=O)C1CCN(Cc2ccc(OCc3ccccc3)cc2)CC1 21.3%
CCN(CC)C(=O)C1CCN(Cc2cccc(OCc3ccccc3)c2)CC1 19.6%
NC(=O)C1CCN(Cc2cccc(OCc3ccccc3)c2)CC1 21.4%
CCCCN(C)C(=O)C1CCN(Cc2cccnc2)CC1 27.6%
CCN(CC)C(=O)C1CCN(Cc2ccc(OCc3ccccc3)cc2)CC1 15.5%
CCCCN(C)C(=O)C1CCN(CCCc2ccccc2)CC1 21.2%
CCc1c(O)nc(SCC(=O)N2CCOCC2)n(-c2ccccc2)c1=O 9.22%
Cc1cc(NC(=O)COC(=O)CNC(=O)c2cccs2)c([N+](=O)[O-])cc1C 10.5%
O=C1OC(c2ccc(F)cc2)=N/C1=C\c1ccc(Br)o1 12.2%
NC(=O)CC(NC(=O)c1ccccc1)c1ccc(N2CCN(c3ccccn3)CC2)c([N+](=O)[O-])c1 (stereo not drawn) 6.77%
CC(C)CCNC(=O)CCCCn1c(=O)[nH]c2ccsc2c1=O 1.12%
CCn1cc(C(=O)NC2CCCCC2)c(=O)c2ccc(C)nc21 6.08%
CCOc1ccccc1OCCCCOc1ccccc1F 8.35%
CCOc1ccccc1C(=O)N[C@H](C(=O)NNC(=O)c1cccs1)C(C)C 2.5%
Cc1ccc(C)c(SCC(=O)NC(=O)NCc2ccccc2)c1 6.96%
Cc1ccc(NC(=O)N2CCCC2C(=O)Nc2ccc(-n3cnnn3)c(C)c2)cc1 (stereo not drawn) -9.47%
CS(=O)(=O)N1CCN(C(=O)NC23CC4CC(CC(C4)C2)C3)CC1 -2.26%
CN1CCCN(C2C3CC4CC(C3)CC2C4)CC1 (stereo not drawn) 14.8%
C/C(=N/OCC(=O)Nc1ccc(C)cc1C)c1cccs1 17%
Nc1c([N+](=O)[O-])c(=O)oc2ccccc12 3.99%
O=c1cc(-c2ccccc2[N+](=O)[O-])oc2ccccc12 4.61%
CN(C)S(=O)(=O)c1cccc(C(=O)c2nccn2C)c1 2.41%
Cc1ccc(C(=O)Nc2ncc(C)s2)s1 3.92%
Cc1ccsc1C=Nc1ccc(O)cc1 18.4%
Cc1ccc(-c2nc(C=Nc3ccc(O)cc3)c(O)o2)cc1 19%
COc1ccccc1NS(=O)(=O)c1cc(NC(=O)c2ccc(Cl)nc2)ccc1N1CCCC1 9.85%
CCn1nc(C)c(NC(=O)CSc2nnc(-c3ccco3)n2C)c1C 5.76%
Cc1nn(CCCC(=O)Nc2cnn(Cc3ccc(F)cc3)c2)c(C)c1[N+](=O)[O-] -3.65%
COc1cc(OC)cc(C(=O)N2CCCC(Nc3ccc(F)cc3)C2)c1 (stereo not drawn) 3.07%
COc1cccc(C(=O)N2CCCC(Nc3ccc(C)c(C)c3)C2)c1 (stereo not drawn) 16.7%
CC(C)c1ccc(NC2CCCN(C(=O)c3cccc(N4CCNC4=O)c3)C2)cc1 (stereo not drawn) 9.26%
Cc1ccc(C(=O)N2CCCC(Nc3cccc(F)c3)C2)cc1N1CCNC1=O (stereo not drawn) 7.34%
O=C(c1cccc(N2CCNC2=O)c1)N1CCCC(Nc2cccc(F)c2)C1 (stereo not drawn) -0.6%
Cc1ccc(NC2CCCN(C(=O)c3ccc(C)c(N4CCNC4=O)c3)C2)cc1C (stereo not drawn) 15.1%
CC(C)CNc1nc(N)c([N+](=O)[O-])c(NC2CCCCC2)n1 9.84%
CCc1nn2c(=O)cc(CSCC(=O)Nc3ccccc3Cl)nc2s1 10.2%
Cc1ccc(CN2CCN(Cc3ccc(OC(C)C)cc3)CC2CCO)o1 (stereo not drawn) 8.44%
Cc1cccnc1NC(=O)CCCNC(=O)c1ccc(Cl)cc1 5.51%
Oc1cccc(CCc2ccccn2)c1 -0.46%
Nc1ccc(CCc2ccccn2)cc1 -1.15%
COCCNC(=O)COc1cccc(Oc2ccccc2)c1 12.7%
COCCNC(=O)COc1ccc(Oc2ccccc2)cc1 8.68%
COc1ccc(OCC(=O)OCC(=O)NCc2ccco2)cc1 5.26%
O=C(COc1ccc(Cl)cc1)OCC(=O)N1CCCC1 8.63%
O=C(COc1ccc(Cl)cc1)OCC(=O)N1CCCCCC1 11.4%
O=C(COC(=O)COc1ccccc1)NCc1ccco1 5.42%
Cc1ccc(CNC(=O)C2CCC(CNS(=O)(=O)c3cccs3)CC2)cc1 (stereo not drawn) 5.1%

Source: PubChem BioAssay AID624330 (Southern Research Specialized Biocontainment Screening …, 2012)
